Out of some 1,200 compounds screened, about 150 (12%) were called active.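 How the source made its calls: active means ratio at least 3 SD above the weak peptide control, stable starting fluorescence, no direct agonism earlier; inactive means the rest.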 The full list was thinned out, with actives kept by preference.

Mas-related G-protein coupled receptor member X1 (Homo sapiens), sequence (Q96LB2 whole entry, looked up): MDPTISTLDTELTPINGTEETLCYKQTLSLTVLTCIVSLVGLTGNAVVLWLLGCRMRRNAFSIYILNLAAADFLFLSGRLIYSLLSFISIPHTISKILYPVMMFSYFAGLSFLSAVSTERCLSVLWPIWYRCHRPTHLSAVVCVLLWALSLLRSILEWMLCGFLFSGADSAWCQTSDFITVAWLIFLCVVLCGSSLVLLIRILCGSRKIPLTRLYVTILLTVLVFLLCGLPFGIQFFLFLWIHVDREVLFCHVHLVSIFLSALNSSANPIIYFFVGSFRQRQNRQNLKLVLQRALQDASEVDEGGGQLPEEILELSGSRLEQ

The experiment has as its target Mas-related G-protein coupled receptor member X1 (Homo sapiens) (UniProt Q96LB2). Put plainly: allosteric enhancers of human MrgX1 signaling – HEK293 cells, Fluo-4 calcium flux, confirmation (AID 602413).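 Further: compound followed by low BAM8-22 agonist challenge near EC20.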 The settings on record: MrgX1-HEK293, Fluo-4 calcium fluorescence, FDSS; at 10 µM; stronger effect = higher value.
`C=CCN1C(=O)C2(C(C(=O)OCC)=C(N)Oc3c2c(=O)oc2ccccc32)c2ccccc21` (stereo unspecified): the activation (ratio percentage) is 29.5% (active).

Values taken from PubChem BioAssay AID602413 (Johns Hopkins Ion Channel Center, 2012).
